# What was measured:
# Assay in all cases: yeast three-hybrid, YBZ-1, SC-Leu-His + 0.5 mM 3-AT, 4 days
# Settings in all cases: tags: N-Gal4 AD-HA kept; label: inside an RPR1-promoter hybrid RNA with tandem MS2 sites; ssRNA
# PUM1 PUF domain R1-RLN = PUM1 PUF domain R1-RLN (Homo sapiens, UniProt Q14671 828-1176, S863R;R864L;Q867N)
# Procedure, shortened: (§1)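 Repeat regions from input (SC-Leu) and selection (SC-Leu-His + 0.5 mM 3-AT) plates were PCR-amplified and Illumina-sequenced after four days of growth. The cells were strain YBZ-1 with a LexA–MS2 coat fusion and a HIS3 reporter, co-expressing Pumilio-1 PUF domain libraries and matching RNA elements from a centromeric plasmid. The interaction score is the log change in variant frequency from input to selection, taken in log2 with a pseudocount of 1 for absent variants.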
# PUM1 PUF domain R1-KFM = PUM1 PUF domain R1-KFM (Homo sapiens, UniProt Q14671 828-1176, S863K;R864F;Q867M)
# Chain of PUM1 PUF domain R1-KFM (Q14671 828-1176 S863K/R864F/Q867M): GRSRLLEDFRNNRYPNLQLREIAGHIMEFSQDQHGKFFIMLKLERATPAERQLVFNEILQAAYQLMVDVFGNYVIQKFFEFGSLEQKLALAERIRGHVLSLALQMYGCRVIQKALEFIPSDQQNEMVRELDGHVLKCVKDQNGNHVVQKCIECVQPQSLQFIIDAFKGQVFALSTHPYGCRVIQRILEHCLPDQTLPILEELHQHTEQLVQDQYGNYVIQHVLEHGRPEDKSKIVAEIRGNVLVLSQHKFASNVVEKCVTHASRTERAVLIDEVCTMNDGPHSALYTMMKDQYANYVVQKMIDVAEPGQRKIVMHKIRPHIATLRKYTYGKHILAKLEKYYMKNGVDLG
# Procedure, shortened: as §1
# PUM1 PUF domain R3-FRT = PUM1 PUF domain R3-FRT (Homo sapiens, UniProt Q14671 828-1176, C935F;Q939T)
# Chain of PUM1 PUF domain R3-FRT (Q14671 828-1176 C935F/Q939T): as the sequence (Q14671 828-1176 S863K/R864F/Q867M) above, with K36S, F37R, M40Q, C108F, Q112T counted along it
# Procedure, shortened: as §1
# PUM1 PUF domain R5-AYY = PUM1 PUF domain R5-AYY (Homo sapiens, UniProt Q14671 828-1176, C1007A;R1008Y;Q1011Y)
# Chain of PUM1 PUF domain R5-AYY (Q14671 828-1176 C1007A/R1008Y/Q1011Y): as the sequence (Q14671 828-1176 S863K/R864F/Q867M) above, with K36S, F37R, M40Q, C180A, R181Y, Q184Y counted along it
# Procedure, shortened: as §1
# PUM1 PUF domain R5-SKR = PUM1 PUF domain R5-SKR (Homo sapiens, UniProt Q14671 828-1176, C1007S;R1008K;Q1011R)
# Chain of PUM1 PUF domain R5-SKR (Q14671 828-1176 C1007S/R1008K/Q1011R): as the sequence (Q14671 828-1176 S863K/R864F/Q867M) above, with K36S, F37R, M40Q, C180S, R181K, Q184R counted along it
# Procedure, shortened: as §1
# PUM1 PUF domain R5-RNV = PUM1 PUF domain R5-RNV (Homo sapiens, UniProt Q14671 828-1176, C1007R;R1008N;Q1011V)
# Chain of PUM1 PUF domain R5-RNV (Q14671 828-1176 C1007R/R1008N/Q1011V): as the sequence (Q14671 828-1176 S863K/R864F/Q867M) above, with K36S, F37R, M40Q, C180R, R181N, Q184V counted along it
# Procedure, shortened: as §1
# PUM1 PUF domain R5-DHG = PUM1 PUF domain R5-DHG (Homo sapiens, UniProt Q14671 828-1176, C1007D;R1008H;Q1011G)
# Chain of PUM1 PUF domain R5-DHG (Q14671 828-1176 C1007D/R1008H/Q1011G): as the sequence (Q14671 828-1176 S863K/R864F/Q867M) above, with K36S, F37R, M40Q, C180D, R181H, Q184G counted along it
# Procedure, shortened: as §1
# PUM1 PUF domain R5-MHS = PUM1 PUF domain R5-MHS (Homo sapiens, UniProt Q14671 828-1176, C1007M;R1008H;Q1011S)
# Chain of PUM1 PUF domain R5-MHS (Q14671 828-1176 C1007M/R1008H/Q1011S): as the sequence (Q14671 828-1176 S863K/R864F/Q867M) above, with K36S, F37R, M40Q, C180M, R181H, Q184S counted along it
# Procedure, shortened: as §1
# PUM1 PUF domain R7-GNG = PUM1 PUF domain R7-GNG (Homo sapiens, UniProt Q14671 828-1176, S1079G;E1083G)
# Chain of PUM1 PUF domain R7-GNG (Q14671 828-1176 S1079G/E1083G): as the sequence (Q14671 828-1176 S863K/R864F/Q867M) above, with K36S, F37R, M40Q, S252G, E256G counted along it
# Procedure, shortened: as §1
# PUM1 PUF domain R3-RSA = PUM1 PUF domain R3-RSA (Homo sapiens, UniProt Q14671 828-1176, C935R;R936S;Q939A)
# Chain of PUM1 PUF domain R3-RSA (Q14671 828-1176 C935R/R936S/Q939A): as the sequence (Q14671 828-1176 S863K/R864F/Q867M) above, with K36S, F37R, M40Q, C108R, R109S, Q112A counted along it
# Procedure, shortened: as §1
# Chain of PUM1 PUF domain R1-RLN (Q14671 828-1176 S863R/R864L/Q867N): as the sequence (Q14671 828-1176 S863K/R864F/Q867M) above, with K36R, F37L, M40N counted along it
sequence,measurement,setting,value
GGCUAGAACUAGUGGAUCCCCCGGCGCCCGGCGGCUCGAGCCCGGGUAAGUGUAAAUCGUCUGCAUGCCGCCGGGCGCCAUGCCUGCAGGUCGACUCUAGAAAACAUG,binding signal,PUM1 PUF domain R1-RLN,2.71 log2 enrichment (interaction score)
same,binding signal,PUM1 PUF domain R1-KFM,4.3 log2 enrichment (interaction score)
GGCUAGAACUAGUGGAUCCCCCGGCGCCCGGCGGCUCGAGCCCGGGUAAGUGUAAAUUGUCUGCAUGCCGCCGGGCGCCAUGCCUGCAGGUCGACUCUAGAAAACAUG,binding signal,PUM1 PUF domain R1-RLN,2.1 log2 enrichment (interaction score)
GGCUAGAACUAGUGGAUCCCCCGGCGCCCGGCGGCUCGAGCCCGGGUAAGUGUAAGUAGUCUGCAUGCCGCCGGGCGCCAUGCCUGCAGGUCGACUCUAGAAAACAUG,binding signal,PUM1 PUF domain R3-FRT,4.75 log2 enrichment (interaction score)
GGCUAGAACUAGUGGAUCCCCCGGCGCCCGGCGGCUCGAGCCCGGGUAAGUGUAAAUAGUCUGCAUGCCGCCGGGCGCCAUGCCUGCAGGUCGACUCUAGAAAACAUG,binding signal,PUM1 PUF domain R5-AYY,3.24 log2 enrichment (interaction score)
GGCUAGAACUAGUGGAUCCCCCGGCGCCCGGCGGCUCGAGCCCGGGUAAGUGUCAAUAGUCUGCAUGCCGCCGGGCGCCAUGCCUGCAGGUCGACUCUAGAAAACAUG,binding signal,PUM1 PUF domain R5-SKR,5.88 log2 enrichment (interaction score)
same,binding signal,PUM1 PUF domain R5-RNV,2.8 log2 enrichment (interaction score)
GGCUAGAACUAGUGGAUCCCCCGGCGCCCGGCGGCUCGAGCCCGGGUAAGUGUUAAUAGUCUGCAUGCCGCCGGGCGCCAUGCCUGCAGGUCGACUCUAGAAAACAUG,binding signal,PUM1 PUF domain R5-RNV,2.58 log2 enrichment (interaction score)
same,binding signal,PUM1 PUF domain R5-DHG,4.67 log2 enrichment (interaction score)
same,binding signal,PUM1 PUF domain R5-MHS,5.58 log2 enrichment (interaction score)
GGCUAGAACUAGUGGAUCCCCCGGCGCCCGGCGGCUCGAGCCCGGGUAAGUUUAAAUAGUCUGCAUGCCGCCGGGCGCCAUGCCUGCAGGUCGACUCUAGAAAACAUG,binding signal,PUM1 PUF domain R7-GNG,5.55 log2 enrichment (interaction score)
GGCUAGAACUAGUGGAUCCCCCGGCGCCCGGCGGCUCGAGCCCGGGUAAGUGUAAUUAGUCUGCAUGCCGCCGGGCGCCAUGCCUGCAGGUCGACUCUAGAAAACAUG,binding signal,PUM1 PUF domain R3-RSA,3.54 log2 enrichment (interaction score)
GGCUAGAACUAGUGGAUCCCCCGGCGCCCGGCGGCUCGAGCCCGGGUAAGUGUGAAUAGUCUGCAUGCCGCCGGGCGCCAUGCCUGCAGGUCGACUCUAGAAAACAUG,binding signal,PUM1 PUF domain R5-MHS,2.4 log2 enrichment (interaction score)

# — paper PMC8384837, “Expanding the binding specificity for RNA recognition by a PUF domain”
